Experimental data as given in PubChem BioAssay.

test: S6 kinase pathway phospho-S6 level changes – cell-based, A549, cytoblot, luminescence, serum-stimulated, primary screen (AID 1158); settings: 5 h, higher = more signal;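 note: serum-stimulated A549 lung adenocarcinoma cells; signal is phosphorylated S6 detected by cytoblot immunostaining with HRP secondary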

Question: With `C=CCN1C(=O)[C@@]2(Cc3ccccc31)N=C(c1ccc(OCCCO)cc1)O[C@H]2c1ccccc1` as the compound, how does the z-score read?
Answer: 0.104

Question: With `[N-]=[N+]=Nc1ccccc1[C@@H]1OC(c2ccc(OCCCO)cc2)=N[C@]1(CCS(=O)(=O)c1ccccc1)C(N)=O` as the compound, how does the z-score read?
Answer: 0.0742

Question: For `CN(C)C(=O)[C@@]1(CCS(=O)(=O)c2ccccc2)COC(c2ccc(OCCCO)cc2)=N1`, which z-score is on record?
Answer: 0.313

Question: For `CCOC(=O)C[C@H]1[C@H](OC(=O)c2cc3ccccc3oc2=O)[C@@H](NC(=O)c2ccccc2)c2cc(OCCCO)ccc2N1C(=O)c1ccc2ccccc2n1`, which z-score is on record?
Answer: -0.253

Question: Which z-score does the source give for `C=CCOC(=O)[C@H]1[C@@H]2C(=O)O[C@@H](c3ccccc3)[C@@H](c3ccccc3)N2[C@@H](c2ccc(OCCOC(=O)[C@H]3C[C@H]4C(=O)N[C@@H](CCCCNC(C)=O)C(=O)N4[C@H]3c3cccc(OCCO)c3)cc2)[C@]12C(=O)Nc1ccccc12` here?
Answer: -0.116

Question: For `CC(C)C(CO)N1C(=O)[C@@H]2C3C(=O)OCCC/C=C\[C@H]3OC23C=CCN(CCN2CCOCC2)C(=O)[C@@H]13` (some centres undefined), which z-score is on record?
Answer: -0.158

Question: For `O=C(NCCN1CCOCC1)C1N=C(c2ccc(OCCCO)cc2)N(c2ccccc2)O1` (centres undefined), which z-score is on record?
Answer: -0.441

Question: With `COC(=O)[C@@]1(Cc2ccccc2)[C@H]2c3cc(C(=O)N4CCCC4)n(Cc4ccc(S(C)(=O)=O)cc4)c3C[C@H]2CN1C(=O)c1ccccc1` as the compound, how does the z-score read?
Answer: -0.121

Question: Which z-score does the source give for `O=C1[C@@]23C=C(Br)[C@H](C[C@@H]2CCOC3)[C@@]12CO2` here?
Answer: -0.31

Question: For `O=C(c1ccccc1)N1C(=O)[C@]2(COC(c3ccc(OCCCO)cc3)=N2)Cc2ccccc21`, which z-score is on record?
Answer: -0.394

Question: For `Cc1nc2cc(Br)ccc2c(=O)o1`, which z-score is on record?
Answer: 0.472

Question: For `CCCCC(CC)C(O)C1C=CC2C(=O)N(Cc3ccccc3)C(=O)C2N1n1cnnc1` (centres undefined), which z-score is on record?
Answer: -0.908

Question: With `CC(C)C(O)C1C=CC2C(=O)NC(=O)C2N1Nc1ccc(Cl)cc1Cl` (centres undefined) as the compound, how does the z-score read?
Answer: -1.23

Question: For `COCCOC(=O)N1C(=O)[C@@]2(c3ccccc31)[C@H](c1ccc(O)cc1)N1[C@H](c3ccccc3)[C@H](c3ccccc3)OC(=O)[C@H]1[C@@H]2C(=O)Nc1nc2ccccc2s1`, which z-score is on record?
Answer: 0.172

Question: Which z-score does the source give for `CC(C)C(=C=CC[C@@H](O)c1ccc(OCCO)cc1)C[C@@H](O)COCc1ccccc1` here?
Answer: 4.27

Question: With `O=C1C2C=CC(C(O)Cc3ccccc3)N(n3cnnc3)C2C(=O)N1Cc1ccccc1` (centres undefined) as the compound, how does the z-score read?
Answer: -0.309

Question: Which z-score does the source give for `COCCOC(=O)N1C(=O)[C@@]2(c3cc(C#Cc4ccc(OC)cc4)ccc31)[C@H](c1ccc(O)cc1)N1[C@H](c3ccccc3)[C@H](c3ccccc3)OC(=O)[C@H]1[C@@H]2C(=O)N1CCc2cc(OC)c(OC)cc2C1` here?
Answer: 0.035

Question: With `COc1cc2c(cc1O)C(C1CC1)N(Cc1sc3ccccc3c1Cl)CC2` (centres undefined) as the compound, how does the z-score read?
Answer: -0.0956

Question: Which z-score does the source give for `CC(C)C(=C=CC[C@H](O)c1ccc(OCCO)cc1)CCO` here?
Answer: -0.365

Question: Which z-score does the source give for `CC(=O)NCCCC[C@@H]1NC(=O)[C@@H]2C[C@H](C(=O)NCCCCCNC(=O)CS)[C@H](c3cccc(OCCO)c3)N2C1=O` here?
Answer: 0.697

Question: Which z-score does the source give for `NC(=O)NCC#Cc1ccc2c(c1)[C@]1(C(=O)N2)[C@H](c2ccc(O)cc2)N2[C@H](c3ccccc3)[C@H](c3ccccc3)OC(=O)[C@H]2[C@@H]1C(=O)O` here?
Answer: -0.0856

Question: With `COc1cc(Br)cc(C(O)C2C=CC3C(=O)N(C)C(=O)C3N2N2CCCCC2)c1OC` (centres undefined) as the compound, how does the z-score read?
Answer: -1.45

Question: With `COc1ccc(CCNC(=O)[C@@H]2c3ccccc3C(=O)N(Cc3ccccc3Cl)[C@H]2c2ccc(CO)cc2)cc1` as the compound, how does the z-score read?
Answer: -0.144

Question: With `CCCCN1CC=CC23O[C@@H]4C=CCCOC(=O)C4[C@H]2C(=O)N(CCCCCCO)[C@@H]3C1=O` (some centres undefined) as the compound, how does the z-score read?
Answer: -0.493

Question: Which z-score does the source give for `CCOC(=O)C[C@H]1[C@H](OC(=O)c2ccc(C(=O)c3ccccc3)cc2)[C@@H](NC(=O)c2ccccc2)c2cc(OCCCO)ccc2N1C(=O)c1ccc2ccccc2n1` here?
Answer: -0.0519

Question: With `C=CCOC(=O)[C@H]1[C@@H]2C(=O)O[C@@H](c3ccccc3)[C@@H](c3ccccc3)N2[C@@H](c2ccc(OCCOC(=O)[C@H]3C[C@H]4C(=O)N[C@@H](CCCC[N+](C)(C)C)C(=O)N4[C@H]3c3ccc(O)cc3)cc2)[C@]12C(=O)Nc1ccc(I)cc12` as the compound, how does the z-score read?
Answer: -0.519

Question: Which z-score does the source give for `CC(CO)N1C(=O)[C@@H]2C3C(=O)OCCC/C=C\[C@H]3OC23C=CCN(C(C)(C)C)C(=O)[C@@H]13` (some centres undefined) here?
Answer: -0.0054

Question: Which z-score does the source give for `CC1CC/C=C\[C@H]2OC34C=CCN(C(C)(C)C)C(=O)[C@H]3N(C(C)CO)C(=O)[C@@H]4C2C(=O)O1` (some centres undefined) here?
Answer: 0.021

Question: For `COc1ccc(C#Cc2ccc3c(c2)[C@]2(C(=O)N3)[C@H](C(=O)Nc3nc4ccccc4s3)[C@H]3C(=O)O[C@H](c4ccccc4)[C@H](c4ccccc4)N3[C@@H]2c2ccc(O)cc2)cc1`, which z-score is on record?
Answer: -0.249
